# Key:
# Assay in all cases: DAPPL (digital affinity profiling via proximity ligation, sequencing); 10 mM Tris-HCl pH 7.5, 50 mM NaCl, 1 mM DTT, 4% glycerol, room temperature, 30 min; GST-TFs on glutathione beads, 16-mer random dsDNA library, 0.1% formaldehyde crosslink after washing; high values mean tight binding
# Conditions in all cases: protein: recombinant; tags: N-terminal GST; dsDNA, one strand shown
# [1] = molecular target: T1, ELK4 (Homo sapiens, UniProt P28324-2 1-405)
# T1 sequence: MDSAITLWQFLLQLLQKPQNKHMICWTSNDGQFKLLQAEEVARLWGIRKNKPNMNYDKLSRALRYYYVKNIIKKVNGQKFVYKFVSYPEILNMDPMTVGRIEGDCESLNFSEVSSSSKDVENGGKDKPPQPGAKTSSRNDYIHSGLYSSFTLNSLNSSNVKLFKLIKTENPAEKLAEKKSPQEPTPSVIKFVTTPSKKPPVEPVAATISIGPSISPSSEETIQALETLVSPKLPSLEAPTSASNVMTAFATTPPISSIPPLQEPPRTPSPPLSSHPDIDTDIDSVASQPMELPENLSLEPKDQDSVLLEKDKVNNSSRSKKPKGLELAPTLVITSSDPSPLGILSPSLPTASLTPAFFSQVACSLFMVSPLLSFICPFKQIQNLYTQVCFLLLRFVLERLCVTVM
# In short: (§1)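 Sequencing on an Illumina NextSeq500 followed washing, crosslinking with 0.1% formaldehyde, proximity ligation (BsaI/T4 ligase, 1 h, 37 °C) and PCR amplification of pools that had been incubated for 30 min at room temperature with 200 nmole of a random double-stranded 16-mer DNA library in Tris/NaCl/DTT/glycerol buffer. Each pool held DNA-barcoded human transcription factors, expressed in yeast as GST fusions and captured on glutathione beads, plus a tag-only sample. Binding signal is a hexamer's read frequency for a factor divided by its frequency in the tag-only sample.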
# [2] = molecular target: T2, ETV2 (Homo sapiens, UniProt O00321 1-342)
# T2 sequence: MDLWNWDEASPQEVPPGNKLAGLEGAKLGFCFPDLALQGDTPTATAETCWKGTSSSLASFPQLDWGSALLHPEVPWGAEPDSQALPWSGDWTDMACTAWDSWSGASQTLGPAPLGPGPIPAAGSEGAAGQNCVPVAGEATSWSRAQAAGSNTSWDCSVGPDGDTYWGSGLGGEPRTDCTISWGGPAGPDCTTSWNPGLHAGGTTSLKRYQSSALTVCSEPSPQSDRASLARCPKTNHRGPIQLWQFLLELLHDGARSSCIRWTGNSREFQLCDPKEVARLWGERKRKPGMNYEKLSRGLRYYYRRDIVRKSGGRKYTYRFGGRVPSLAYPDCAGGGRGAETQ
# In short: as §1
# [3] = molecular target: T3, ELF3 (Homo sapiens, UniProt P78545 1-371)
# T3 sequence: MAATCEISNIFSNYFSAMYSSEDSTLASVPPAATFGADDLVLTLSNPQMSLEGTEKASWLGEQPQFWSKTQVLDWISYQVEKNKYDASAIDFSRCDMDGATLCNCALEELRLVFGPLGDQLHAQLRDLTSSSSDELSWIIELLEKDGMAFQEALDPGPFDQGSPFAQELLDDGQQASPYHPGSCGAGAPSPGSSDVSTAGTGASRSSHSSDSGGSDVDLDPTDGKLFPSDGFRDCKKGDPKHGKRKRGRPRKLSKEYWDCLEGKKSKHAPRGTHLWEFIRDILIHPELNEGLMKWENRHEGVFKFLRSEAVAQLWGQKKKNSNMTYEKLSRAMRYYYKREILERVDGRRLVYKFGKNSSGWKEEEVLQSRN
# In short: as §1
# [4] = molecular target: ETV1 (Homo sapiens, UniProt P50549 1-477)
# In short: as §1
# [5] = molecular target: T4, ERF (Homo sapiens, UniProt P50548 1-548)
# T4 sequence: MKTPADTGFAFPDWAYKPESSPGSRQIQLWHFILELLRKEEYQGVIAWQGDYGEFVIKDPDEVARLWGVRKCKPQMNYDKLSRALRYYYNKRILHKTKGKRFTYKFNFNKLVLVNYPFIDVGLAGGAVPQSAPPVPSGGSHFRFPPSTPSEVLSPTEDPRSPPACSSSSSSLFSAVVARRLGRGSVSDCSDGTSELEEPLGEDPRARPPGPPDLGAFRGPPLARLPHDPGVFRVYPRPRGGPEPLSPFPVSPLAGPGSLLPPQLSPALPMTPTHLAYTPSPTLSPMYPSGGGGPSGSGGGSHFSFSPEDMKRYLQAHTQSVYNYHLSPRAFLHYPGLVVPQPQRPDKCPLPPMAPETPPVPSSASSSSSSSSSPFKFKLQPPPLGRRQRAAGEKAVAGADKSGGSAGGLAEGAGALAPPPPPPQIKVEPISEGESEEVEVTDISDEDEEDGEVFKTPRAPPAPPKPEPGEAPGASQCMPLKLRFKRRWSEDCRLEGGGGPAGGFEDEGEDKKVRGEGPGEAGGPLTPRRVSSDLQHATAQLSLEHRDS
# In short: as §1
# [6] = molecular target: T5, ETV3L (Homo sapiens, UniProt Q6ZN32 1-361)
# T5 sequence: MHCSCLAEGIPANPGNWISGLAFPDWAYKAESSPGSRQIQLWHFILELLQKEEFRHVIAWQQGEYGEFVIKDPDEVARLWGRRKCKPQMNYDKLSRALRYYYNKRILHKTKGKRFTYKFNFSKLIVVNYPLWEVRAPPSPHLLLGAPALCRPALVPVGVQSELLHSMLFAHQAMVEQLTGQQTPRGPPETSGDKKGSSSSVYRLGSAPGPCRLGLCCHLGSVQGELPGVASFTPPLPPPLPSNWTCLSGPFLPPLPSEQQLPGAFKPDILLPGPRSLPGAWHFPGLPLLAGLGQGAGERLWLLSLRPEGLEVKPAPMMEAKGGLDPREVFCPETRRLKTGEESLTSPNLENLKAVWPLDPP
# In short: as §1
# [7] = molecular target: T6, ETS2 (Homo sapiens, UniProt P15036 1-469)
# T6 sequence: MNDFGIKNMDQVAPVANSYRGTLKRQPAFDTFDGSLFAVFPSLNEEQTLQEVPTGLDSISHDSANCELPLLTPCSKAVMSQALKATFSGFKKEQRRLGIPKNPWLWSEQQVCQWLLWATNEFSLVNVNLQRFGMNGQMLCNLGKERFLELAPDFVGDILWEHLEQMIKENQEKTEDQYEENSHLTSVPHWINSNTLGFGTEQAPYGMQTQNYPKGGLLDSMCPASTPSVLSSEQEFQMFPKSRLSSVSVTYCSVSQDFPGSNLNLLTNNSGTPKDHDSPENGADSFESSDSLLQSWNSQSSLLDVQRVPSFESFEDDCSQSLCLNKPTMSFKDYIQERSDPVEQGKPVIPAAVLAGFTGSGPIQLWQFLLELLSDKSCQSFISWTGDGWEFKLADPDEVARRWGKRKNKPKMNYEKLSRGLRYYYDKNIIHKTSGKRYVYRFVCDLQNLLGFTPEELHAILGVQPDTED
# In short: as §1
# [8] = molecular target: T7, SPDEF (Homo sapiens, UniProt O95238 1-335)
# T7 sequence: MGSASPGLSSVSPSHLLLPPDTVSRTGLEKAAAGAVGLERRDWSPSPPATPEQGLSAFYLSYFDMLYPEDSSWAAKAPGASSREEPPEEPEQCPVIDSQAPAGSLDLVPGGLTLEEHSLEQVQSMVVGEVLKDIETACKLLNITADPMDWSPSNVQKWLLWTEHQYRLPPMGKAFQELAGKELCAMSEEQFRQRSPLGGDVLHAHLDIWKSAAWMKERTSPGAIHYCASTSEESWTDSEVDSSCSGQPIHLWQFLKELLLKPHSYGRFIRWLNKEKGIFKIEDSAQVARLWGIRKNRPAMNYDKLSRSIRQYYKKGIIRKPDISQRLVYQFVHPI
# In short: as §1
# [9] = molecular target: T8, ETV7 (Homo sapiens, UniProt Q9Y603 1-341)
# T8 sequence: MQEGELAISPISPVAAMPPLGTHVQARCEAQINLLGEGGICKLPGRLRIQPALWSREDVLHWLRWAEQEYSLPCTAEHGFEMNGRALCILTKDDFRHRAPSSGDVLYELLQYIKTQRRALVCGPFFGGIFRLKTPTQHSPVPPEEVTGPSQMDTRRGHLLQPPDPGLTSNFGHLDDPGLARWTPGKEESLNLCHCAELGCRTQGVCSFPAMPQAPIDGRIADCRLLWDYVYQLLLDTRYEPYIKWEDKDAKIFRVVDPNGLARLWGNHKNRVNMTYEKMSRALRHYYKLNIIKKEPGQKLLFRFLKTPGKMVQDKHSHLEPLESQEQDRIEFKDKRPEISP
# In short: as §1
# [10] = molecular target: T9, ELF5 (Homo sapiens, UniProt Q9UKW6-2 1-255)
# T9 sequence: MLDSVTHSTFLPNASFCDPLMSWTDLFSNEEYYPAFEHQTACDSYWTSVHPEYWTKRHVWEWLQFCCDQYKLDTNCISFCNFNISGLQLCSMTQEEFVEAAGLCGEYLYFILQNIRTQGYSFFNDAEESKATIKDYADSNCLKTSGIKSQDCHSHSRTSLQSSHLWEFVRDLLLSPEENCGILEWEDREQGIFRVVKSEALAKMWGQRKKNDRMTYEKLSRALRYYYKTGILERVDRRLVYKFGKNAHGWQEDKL
# In short: as §1
# [11] = molecular target: T10, ETV3 (Homo sapiens, UniProt P41162-2 1-143)
# T10 sequence: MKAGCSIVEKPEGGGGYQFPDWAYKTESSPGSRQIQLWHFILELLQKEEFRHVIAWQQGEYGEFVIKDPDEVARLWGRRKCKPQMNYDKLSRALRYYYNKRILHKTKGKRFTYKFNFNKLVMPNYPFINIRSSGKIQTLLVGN
# In short: as §1
# [12] = molecular target: ETV6 (Homo sapiens, UniProt P41212 1-452)
# In short: as §1
# ETV6, sequence (P41212 whole entry): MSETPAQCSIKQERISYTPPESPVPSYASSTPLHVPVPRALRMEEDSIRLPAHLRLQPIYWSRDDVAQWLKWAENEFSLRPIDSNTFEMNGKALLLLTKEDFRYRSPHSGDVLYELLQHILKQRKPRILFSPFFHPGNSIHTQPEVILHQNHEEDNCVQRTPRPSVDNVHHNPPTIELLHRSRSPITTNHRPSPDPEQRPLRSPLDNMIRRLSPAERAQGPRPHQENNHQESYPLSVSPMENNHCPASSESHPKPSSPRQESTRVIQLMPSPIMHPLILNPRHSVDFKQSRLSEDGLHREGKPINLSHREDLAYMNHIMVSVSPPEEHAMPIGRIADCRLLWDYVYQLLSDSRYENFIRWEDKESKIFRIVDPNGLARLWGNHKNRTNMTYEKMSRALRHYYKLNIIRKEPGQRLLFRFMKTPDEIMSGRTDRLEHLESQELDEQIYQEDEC
# ETV1, sequence (P50549 whole entry): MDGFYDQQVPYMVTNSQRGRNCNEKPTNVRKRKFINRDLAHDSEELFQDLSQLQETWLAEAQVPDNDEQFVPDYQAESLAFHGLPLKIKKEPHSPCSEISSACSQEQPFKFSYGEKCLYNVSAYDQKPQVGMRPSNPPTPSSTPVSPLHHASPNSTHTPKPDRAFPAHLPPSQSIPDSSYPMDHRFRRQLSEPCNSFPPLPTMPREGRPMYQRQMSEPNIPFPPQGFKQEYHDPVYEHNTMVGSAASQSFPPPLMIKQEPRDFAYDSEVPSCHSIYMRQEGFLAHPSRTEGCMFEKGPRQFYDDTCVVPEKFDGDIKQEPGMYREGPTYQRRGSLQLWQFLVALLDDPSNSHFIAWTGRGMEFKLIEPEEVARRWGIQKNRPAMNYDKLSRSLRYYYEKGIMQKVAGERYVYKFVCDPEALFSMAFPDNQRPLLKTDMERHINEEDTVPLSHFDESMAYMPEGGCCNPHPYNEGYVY
sequence,measurement,setting,value
CGTTGC,binding signal,[1],"1.16 fold enrichment (6-mer frequency, TF over GST control)"
same,binding signal,[2],"1.12 fold enrichment (6-mer frequency, TF over GST control)"
same,binding signal,[3],"1.07 fold enrichment (6-mer frequency, TF over GST control)"
same,binding signal,[4],"1.18 fold enrichment (6-mer frequency, TF over GST control)"
same,binding signal,[5],"1.13 fold enrichment (6-mer frequency, TF over GST control)"
same,binding signal,[6],"1.17 fold enrichment (6-mer frequency, TF over GST control)"
same,binding signal,[7],"1.2 fold enrichment (6-mer frequency, TF over GST control)"
same,binding signal,[8],"1.18 fold enrichment (6-mer frequency, TF over GST control)"
same,binding signal,[9],"1.03 fold enrichment (6-mer frequency, TF over GST control)"
same,binding signal,[10],"1.03 fold enrichment (6-mer frequency, TF over GST control)"
same,binding signal,[11],"1.16 fold enrichment (6-mer frequency, TF over GST control)"
same,binding signal,[12],"1.04 fold enrichment (6-mer frequency, TF over GST control)"

# — publication PMC7862700, “An all-to-all approach to the identification of sequence-specific readers for epigenetic DNA modifications on cytosine”
